# Data published in PMC7862700, “An all-to-all approach to the identification of sequence-specific readers for epigenetic DNA modifications on cytosine”.
# Assays:
# Assay in all cases: DAPPL (digital affinity profiling via proximity ligation, sequencing); 10 mM Tris-HCl pH 7.5, 50 mM NaCl, 1 mM DTT, 4% glycerol, room temperature, 30 min; GST-TFs on glutathione beads, 16-mer random dsDNA library, 0.1% formaldehyde crosslink after washing; high values mean tight binding
# FEV = target: T1, FEV (Homo sapiens, UniProt Q99581 1-238); details: protein: recombinant; tags: N-terminal GST; dsDNA, one strand shown
# T1 sequence: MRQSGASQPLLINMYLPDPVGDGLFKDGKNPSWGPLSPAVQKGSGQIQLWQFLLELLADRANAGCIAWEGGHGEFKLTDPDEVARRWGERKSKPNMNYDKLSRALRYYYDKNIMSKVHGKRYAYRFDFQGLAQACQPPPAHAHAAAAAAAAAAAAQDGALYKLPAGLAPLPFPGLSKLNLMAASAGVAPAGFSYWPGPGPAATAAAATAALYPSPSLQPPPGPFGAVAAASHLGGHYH
# Method in brief: (§1)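 Binding signal is each hexamer's read frequency for a factor divided by its frequency in the tag-only sample. The factors were GST-fused human transcription factors from yeast, captured on glutathione beads, DNA-barcoded and pooled with that sample. Pools were incubated with 200 nmole of a random double-stranded 16-mer DNA library in Tris/NaCl/DTT/glycerol buffer at room temperature for 30 min, then washed, crosslinked with 0.1% formaldehyde, proximity-ligated with BsaI/T4 ligase (1 h, 37 °C), PCR-amplified and sequenced on an Illumina NextSeq500.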
# ETV5 = ETV5 (Homo sapiens, UniProt P41161 1-510); details: protein: recombinant; tags: N-terminal GST; dsDNA, one strand shown
# Method in brief: as §1
# HSF1 = HSF1 (Homo sapiens, UniProt Q00613 1-529); details: protein: recombinant; tags: N-terminal GST; chain copies: 3; dsDNA, one strand shown
# Method in brief: as §1
# SPIC = target: T2, SPIC (Homo sapiens, UniProt Q8N5J4 1-248); details: protein: recombinant; tags: N-terminal GST; dsDNA, one strand shown
# T2 sequence: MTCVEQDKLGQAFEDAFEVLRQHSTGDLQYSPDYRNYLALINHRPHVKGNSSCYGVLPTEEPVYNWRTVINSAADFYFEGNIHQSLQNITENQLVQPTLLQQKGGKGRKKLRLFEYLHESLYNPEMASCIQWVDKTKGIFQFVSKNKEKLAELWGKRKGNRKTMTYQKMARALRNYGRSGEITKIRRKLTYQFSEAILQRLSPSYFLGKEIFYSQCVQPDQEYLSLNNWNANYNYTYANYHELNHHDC
# Method in brief: as §1
# ELF4 = ELF4 (Homo sapiens, UniProt Q99607 1-663); details: protein: recombinant; tags: N-terminal GST; dsDNA, one strand shown
# Method in brief: as §1
# ELK4 = target: T3, ELK4 (Homo sapiens, UniProt P28324-2 1-405); details: protein: recombinant; tags: N-terminal GST; dsDNA, one strand shown
# T3 sequence: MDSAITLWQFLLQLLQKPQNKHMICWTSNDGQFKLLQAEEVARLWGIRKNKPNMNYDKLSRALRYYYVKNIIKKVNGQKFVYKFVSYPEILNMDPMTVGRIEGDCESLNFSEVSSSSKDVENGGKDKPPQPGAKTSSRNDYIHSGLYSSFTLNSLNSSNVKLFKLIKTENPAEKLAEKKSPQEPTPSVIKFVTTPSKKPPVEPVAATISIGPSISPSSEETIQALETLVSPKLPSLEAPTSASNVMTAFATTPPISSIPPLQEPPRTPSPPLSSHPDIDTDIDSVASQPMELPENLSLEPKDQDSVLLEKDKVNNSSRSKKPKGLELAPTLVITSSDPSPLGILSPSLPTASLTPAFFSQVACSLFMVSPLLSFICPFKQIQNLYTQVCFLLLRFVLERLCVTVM
# Method in brief: as §1
# ETV2 = target: T4, ETV2 (Homo sapiens, UniProt O00321 1-342); details: protein: recombinant; tags: N-terminal GST; dsDNA, one strand shown
# T4 sequence: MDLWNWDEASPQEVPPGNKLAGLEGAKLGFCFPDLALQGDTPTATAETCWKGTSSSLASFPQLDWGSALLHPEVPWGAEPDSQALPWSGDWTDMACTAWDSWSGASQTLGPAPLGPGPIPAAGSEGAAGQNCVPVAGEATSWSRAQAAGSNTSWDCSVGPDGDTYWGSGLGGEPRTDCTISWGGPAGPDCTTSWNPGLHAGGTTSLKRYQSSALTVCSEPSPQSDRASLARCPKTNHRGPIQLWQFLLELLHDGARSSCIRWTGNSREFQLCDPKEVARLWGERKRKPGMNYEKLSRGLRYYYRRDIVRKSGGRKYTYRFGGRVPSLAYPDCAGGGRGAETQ
# Method in brief: as §1
# ELF3 = target: T5, ELF3 (Homo sapiens, UniProt P78545 1-371); details: protein: recombinant; tags: N-terminal GST; dsDNA, one strand shown
# T5 sequence: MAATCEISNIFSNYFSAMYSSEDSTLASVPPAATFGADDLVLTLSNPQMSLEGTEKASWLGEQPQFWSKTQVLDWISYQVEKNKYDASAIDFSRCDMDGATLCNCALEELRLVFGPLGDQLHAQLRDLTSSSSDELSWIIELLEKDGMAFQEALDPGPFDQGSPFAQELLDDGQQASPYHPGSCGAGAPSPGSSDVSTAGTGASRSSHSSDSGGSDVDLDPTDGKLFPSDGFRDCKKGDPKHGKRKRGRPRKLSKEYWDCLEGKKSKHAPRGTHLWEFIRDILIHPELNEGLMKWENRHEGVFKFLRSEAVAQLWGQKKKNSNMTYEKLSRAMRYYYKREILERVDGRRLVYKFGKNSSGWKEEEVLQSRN
# Method in brief: as §1
# CRX = CRX (Homo sapiens, UniProt O43186 1-299); details: protein: recombinant; tags: N-terminal GST; dsDNA, one strand shown
# Method in brief: as §1
# ETV1 = ETV1 (Homo sapiens, UniProt P50549 1-477); details: protein: recombinant; tags: N-terminal GST; dsDNA, one strand shown
# Method in brief: as §1
# ERF = target: T6, ERF (Homo sapiens, UniProt P50548 1-548); details: protein: recombinant; tags: N-terminal GST; dsDNA, one strand shown
# T6 sequence: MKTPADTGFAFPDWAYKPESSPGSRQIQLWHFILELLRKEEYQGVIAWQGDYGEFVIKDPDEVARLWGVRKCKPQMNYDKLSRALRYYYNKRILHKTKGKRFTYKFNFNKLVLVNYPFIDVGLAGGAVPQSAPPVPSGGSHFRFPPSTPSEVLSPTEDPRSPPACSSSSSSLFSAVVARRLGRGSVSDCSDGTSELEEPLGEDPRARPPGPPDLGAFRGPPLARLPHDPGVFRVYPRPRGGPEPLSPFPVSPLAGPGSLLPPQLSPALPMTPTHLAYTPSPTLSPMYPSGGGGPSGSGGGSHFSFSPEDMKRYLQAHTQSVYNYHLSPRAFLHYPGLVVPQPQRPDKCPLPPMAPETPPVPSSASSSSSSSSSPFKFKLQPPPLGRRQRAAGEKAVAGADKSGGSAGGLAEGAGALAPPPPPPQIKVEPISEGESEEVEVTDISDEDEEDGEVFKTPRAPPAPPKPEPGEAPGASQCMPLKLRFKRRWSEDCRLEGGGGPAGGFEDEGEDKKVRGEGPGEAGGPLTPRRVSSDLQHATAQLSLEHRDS
# Method in brief: as §1
# ETV3L = target: T7, ETV3L (Homo sapiens, UniProt Q6ZN32 1-361); details: protein: recombinant; tags: N-terminal GST; dsDNA, one strand shown
# T7 sequence: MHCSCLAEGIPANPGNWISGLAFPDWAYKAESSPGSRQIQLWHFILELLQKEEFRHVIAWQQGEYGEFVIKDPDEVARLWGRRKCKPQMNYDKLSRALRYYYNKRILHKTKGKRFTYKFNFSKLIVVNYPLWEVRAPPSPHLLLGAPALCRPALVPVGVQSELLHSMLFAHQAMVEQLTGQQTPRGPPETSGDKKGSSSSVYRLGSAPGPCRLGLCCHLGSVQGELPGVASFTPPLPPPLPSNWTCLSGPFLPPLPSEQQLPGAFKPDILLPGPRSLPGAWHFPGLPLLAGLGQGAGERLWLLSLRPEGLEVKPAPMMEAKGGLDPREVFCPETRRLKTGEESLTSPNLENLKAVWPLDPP
# Method in brief: as §1
# ETS2 = target: T8, ETS2 (Homo sapiens, UniProt P15036 1-469); details: protein: recombinant; tags: N-terminal GST; dsDNA, one strand shown
# T8 sequence: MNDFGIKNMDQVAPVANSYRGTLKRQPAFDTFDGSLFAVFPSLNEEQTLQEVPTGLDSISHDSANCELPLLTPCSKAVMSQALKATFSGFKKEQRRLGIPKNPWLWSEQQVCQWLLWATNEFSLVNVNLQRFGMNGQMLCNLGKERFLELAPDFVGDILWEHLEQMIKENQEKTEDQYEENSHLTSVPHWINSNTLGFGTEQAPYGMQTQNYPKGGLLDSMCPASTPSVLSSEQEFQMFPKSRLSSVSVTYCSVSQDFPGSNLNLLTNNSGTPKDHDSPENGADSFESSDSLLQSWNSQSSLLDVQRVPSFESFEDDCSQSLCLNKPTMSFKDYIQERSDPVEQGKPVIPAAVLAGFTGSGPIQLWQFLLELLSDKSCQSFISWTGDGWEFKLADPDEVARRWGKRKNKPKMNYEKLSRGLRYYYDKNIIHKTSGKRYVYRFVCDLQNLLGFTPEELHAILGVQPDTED
# Method in brief: as §1
# SPDEF = target: T9, SPDEF (Homo sapiens, UniProt O95238 1-335); details: protein: recombinant; tags: N-terminal GST; dsDNA, one strand shown
# T9 sequence: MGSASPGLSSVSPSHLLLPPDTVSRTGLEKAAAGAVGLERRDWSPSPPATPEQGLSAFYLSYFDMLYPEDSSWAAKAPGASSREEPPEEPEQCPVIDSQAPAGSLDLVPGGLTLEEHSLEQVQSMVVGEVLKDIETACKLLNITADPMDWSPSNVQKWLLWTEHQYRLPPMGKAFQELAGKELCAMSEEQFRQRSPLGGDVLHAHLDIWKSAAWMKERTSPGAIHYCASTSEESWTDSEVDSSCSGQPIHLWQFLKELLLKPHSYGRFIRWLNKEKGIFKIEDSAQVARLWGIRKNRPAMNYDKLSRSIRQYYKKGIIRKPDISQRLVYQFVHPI
# Method in brief: as §1
# ETV7 = target: T10, ETV7 (Homo sapiens, UniProt Q9Y603 1-341); details: protein: recombinant; tags: N-terminal GST; dsDNA, one strand shown
# T10 sequence: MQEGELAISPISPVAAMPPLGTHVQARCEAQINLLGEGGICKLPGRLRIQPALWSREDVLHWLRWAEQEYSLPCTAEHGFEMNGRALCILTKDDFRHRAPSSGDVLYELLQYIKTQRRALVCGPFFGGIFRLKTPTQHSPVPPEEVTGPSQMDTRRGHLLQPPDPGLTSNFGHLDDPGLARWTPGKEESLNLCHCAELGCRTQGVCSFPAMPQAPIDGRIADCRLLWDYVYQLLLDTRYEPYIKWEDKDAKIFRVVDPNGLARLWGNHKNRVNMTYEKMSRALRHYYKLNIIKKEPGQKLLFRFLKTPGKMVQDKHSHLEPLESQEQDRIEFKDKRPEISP
# Method in brief: as §1
# ELF5 = target: T11, ELF5 (Homo sapiens, UniProt Q9UKW6-2 1-255); details: protein: recombinant; tags: N-terminal GST; dsDNA, one strand shown
# T11 sequence: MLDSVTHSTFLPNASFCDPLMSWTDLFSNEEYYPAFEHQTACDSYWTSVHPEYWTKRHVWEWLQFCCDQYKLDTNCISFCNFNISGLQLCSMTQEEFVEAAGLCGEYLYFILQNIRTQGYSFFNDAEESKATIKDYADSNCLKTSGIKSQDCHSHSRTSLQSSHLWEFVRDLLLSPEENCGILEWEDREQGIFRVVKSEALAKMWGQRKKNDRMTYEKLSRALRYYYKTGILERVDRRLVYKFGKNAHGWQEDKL
# Method in brief: as §1
# ETV3 = target: T12, ETV3 (Homo sapiens, UniProt P41162-2 1-143); details: protein: recombinant; tags: N-terminal GST; dsDNA, one strand shown
# T12 sequence: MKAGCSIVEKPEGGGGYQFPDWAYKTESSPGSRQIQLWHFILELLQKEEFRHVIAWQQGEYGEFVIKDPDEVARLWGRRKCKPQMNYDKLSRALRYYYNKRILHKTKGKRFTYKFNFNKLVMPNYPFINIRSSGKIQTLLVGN
# Method in brief: as §1
# ETV6 = ETV6 (Homo sapiens, UniProt P41212 1-452); details: protein: recombinant; tags: N-terminal GST; dsDNA, one strand shown
# Method in brief: as §1
# ETV6, sequence (P41212 whole entry): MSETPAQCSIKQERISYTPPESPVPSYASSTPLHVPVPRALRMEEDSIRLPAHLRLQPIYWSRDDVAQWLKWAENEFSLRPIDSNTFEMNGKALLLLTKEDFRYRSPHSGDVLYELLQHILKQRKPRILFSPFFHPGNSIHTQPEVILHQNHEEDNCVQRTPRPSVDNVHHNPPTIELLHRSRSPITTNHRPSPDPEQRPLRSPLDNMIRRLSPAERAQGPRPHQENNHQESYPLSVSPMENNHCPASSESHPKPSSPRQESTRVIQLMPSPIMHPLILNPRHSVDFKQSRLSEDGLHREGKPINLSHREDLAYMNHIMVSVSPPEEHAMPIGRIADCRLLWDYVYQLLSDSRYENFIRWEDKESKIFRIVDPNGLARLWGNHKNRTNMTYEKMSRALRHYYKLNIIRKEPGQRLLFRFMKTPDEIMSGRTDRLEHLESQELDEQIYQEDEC
# CRX, sequence (O43186 whole entry): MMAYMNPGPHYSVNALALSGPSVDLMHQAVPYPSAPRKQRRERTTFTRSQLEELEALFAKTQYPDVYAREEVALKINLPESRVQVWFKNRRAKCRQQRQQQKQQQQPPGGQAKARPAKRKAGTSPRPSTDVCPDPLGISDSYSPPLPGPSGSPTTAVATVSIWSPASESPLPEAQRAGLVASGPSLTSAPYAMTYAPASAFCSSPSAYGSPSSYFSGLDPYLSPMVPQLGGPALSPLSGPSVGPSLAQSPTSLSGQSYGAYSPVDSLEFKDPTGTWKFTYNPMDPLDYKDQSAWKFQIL
# ELF4, sequence (Q99607 whole entry): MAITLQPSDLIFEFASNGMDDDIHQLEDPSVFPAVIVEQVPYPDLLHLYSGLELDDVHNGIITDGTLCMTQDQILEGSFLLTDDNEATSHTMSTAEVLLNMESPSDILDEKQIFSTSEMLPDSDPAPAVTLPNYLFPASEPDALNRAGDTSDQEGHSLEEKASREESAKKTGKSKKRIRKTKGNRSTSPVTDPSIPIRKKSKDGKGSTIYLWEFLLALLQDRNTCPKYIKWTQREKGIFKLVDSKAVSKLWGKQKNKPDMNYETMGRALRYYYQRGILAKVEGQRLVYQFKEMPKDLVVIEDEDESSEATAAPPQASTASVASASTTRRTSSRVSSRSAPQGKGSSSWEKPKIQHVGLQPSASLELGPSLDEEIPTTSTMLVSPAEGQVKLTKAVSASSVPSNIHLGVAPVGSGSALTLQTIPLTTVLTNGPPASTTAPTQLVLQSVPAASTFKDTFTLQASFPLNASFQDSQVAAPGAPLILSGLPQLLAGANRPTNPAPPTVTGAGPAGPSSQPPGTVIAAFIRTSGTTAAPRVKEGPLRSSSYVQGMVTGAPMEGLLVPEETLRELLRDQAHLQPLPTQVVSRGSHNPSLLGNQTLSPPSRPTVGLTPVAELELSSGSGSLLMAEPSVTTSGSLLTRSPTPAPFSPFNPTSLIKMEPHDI
# ETV5, sequence (P41161 whole entry): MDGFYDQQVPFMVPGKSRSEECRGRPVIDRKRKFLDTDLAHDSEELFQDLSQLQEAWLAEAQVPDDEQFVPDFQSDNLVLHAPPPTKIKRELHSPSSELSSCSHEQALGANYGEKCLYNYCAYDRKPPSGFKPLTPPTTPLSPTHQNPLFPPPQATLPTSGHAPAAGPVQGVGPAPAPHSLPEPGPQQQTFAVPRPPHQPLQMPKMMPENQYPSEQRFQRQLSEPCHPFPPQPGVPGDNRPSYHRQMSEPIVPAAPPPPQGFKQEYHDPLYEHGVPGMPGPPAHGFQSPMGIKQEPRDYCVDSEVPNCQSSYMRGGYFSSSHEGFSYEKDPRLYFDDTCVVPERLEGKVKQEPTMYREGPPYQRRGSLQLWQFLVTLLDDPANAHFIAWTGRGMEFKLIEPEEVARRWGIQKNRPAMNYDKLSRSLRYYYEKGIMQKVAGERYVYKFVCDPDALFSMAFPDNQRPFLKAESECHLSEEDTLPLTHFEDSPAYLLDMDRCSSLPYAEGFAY
# HSF1, sequence (Q00613 whole entry): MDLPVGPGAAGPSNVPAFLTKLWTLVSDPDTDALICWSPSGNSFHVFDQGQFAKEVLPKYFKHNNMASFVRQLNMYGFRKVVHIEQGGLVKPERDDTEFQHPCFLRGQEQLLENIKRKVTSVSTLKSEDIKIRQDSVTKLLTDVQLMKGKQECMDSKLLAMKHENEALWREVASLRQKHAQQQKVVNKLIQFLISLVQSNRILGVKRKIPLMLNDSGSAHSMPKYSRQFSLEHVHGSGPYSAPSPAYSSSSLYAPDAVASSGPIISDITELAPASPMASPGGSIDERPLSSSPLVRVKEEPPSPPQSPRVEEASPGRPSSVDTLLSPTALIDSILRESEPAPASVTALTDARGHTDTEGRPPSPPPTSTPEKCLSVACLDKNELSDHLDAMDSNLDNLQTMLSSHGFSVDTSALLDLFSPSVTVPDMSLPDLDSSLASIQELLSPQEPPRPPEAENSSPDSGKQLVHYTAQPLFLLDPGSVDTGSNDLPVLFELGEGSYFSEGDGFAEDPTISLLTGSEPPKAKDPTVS
# ETV1, sequence (P50549 whole entry): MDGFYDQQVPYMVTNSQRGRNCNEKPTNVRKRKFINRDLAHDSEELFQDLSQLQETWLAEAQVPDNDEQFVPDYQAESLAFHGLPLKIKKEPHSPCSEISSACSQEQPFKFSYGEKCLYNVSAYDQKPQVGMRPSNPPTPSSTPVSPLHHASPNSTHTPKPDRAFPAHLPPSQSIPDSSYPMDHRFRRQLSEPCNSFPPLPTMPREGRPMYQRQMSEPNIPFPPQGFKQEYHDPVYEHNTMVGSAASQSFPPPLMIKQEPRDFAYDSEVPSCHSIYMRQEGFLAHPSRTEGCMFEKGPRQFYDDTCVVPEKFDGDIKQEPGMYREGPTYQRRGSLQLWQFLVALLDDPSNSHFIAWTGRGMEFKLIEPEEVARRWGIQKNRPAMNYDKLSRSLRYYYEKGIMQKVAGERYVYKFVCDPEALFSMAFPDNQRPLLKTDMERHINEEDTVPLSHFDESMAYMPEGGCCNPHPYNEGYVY
sequence,measurement,setting,value
CGCCTT,binding signal,FEV,"1.39 fold enrichment (6-mer frequency, TF over GST control)"
same,binding signal,ETV5,"1.37 fold enrichment (6-mer frequency, TF over GST control)"
same,binding signal,HSF1,"1.32 fold enrichment (6-mer frequency, TF over GST control)"
same,binding signal,SPIC,"1.47 fold enrichment (6-mer frequency, TF over GST control)"
same,binding signal,ELF4,"1.54 fold enrichment (6-mer frequency, TF over GST control)"
same,binding signal,ELK4,"1.52 fold enrichment (6-mer frequency, TF over GST control)"
same,binding signal,ETV2,"1.64 fold enrichment (6-mer frequency, TF over GST control)"
same,binding signal,ELF3,"1.26 fold enrichment (6-mer frequency, TF over GST control)"
same,binding signal,CRX,"1.38 fold enrichment (6-mer frequency, TF over GST control)"
same,binding signal,ETV1,"1.38 fold enrichment (6-mer frequency, TF over GST control)"
same,binding signal,ERF,"1.35 fold enrichment (6-mer frequency, TF over GST control)"
same,binding signal,ETV3L,"1.29 fold enrichment (6-mer frequency, TF over GST control)"
same,binding signal,ETS2,"1.3 fold enrichment (6-mer frequency, TF over GST control)"
same,binding signal,SPDEF,"1.3 fold enrichment (6-mer frequency, TF over GST control)"
same,binding signal,ETV7,"1.34 fold enrichment (6-mer frequency, TF over GST control)"
same,binding signal,ELF5,"1.52 fold enrichment (6-mer frequency, TF over GST control)"
same,binding signal,ETV3,"1.45 fold enrichment (6-mer frequency, TF over GST control)"
same,binding signal,ETV6,"1.52 fold enrichment (6-mer frequency, TF over GST control)"
